Assay results published in ChEMBL document CHEMBL3988442, “University of Dundee, Small-Polar-MMV Screening Library” (2021).
For some of these results: Entries with a potency or affinity are not part of this list.

Experiments:
Set-up in all cases: scale not given: direction of the effect not stated beside the values
[1] = biological target: Protein translocase subunit SecA (Escherichia coli (strain K12)) (UniProt P10408); experiment: Assay to Identify E. coli SecA ATPase Inhibitors; assay type: functional; settings: 30 µM
[2] = biological target: T1, Ubiquitin-activating enzyme e1, putative (Leishmania donovani (strain BPK282A1)) (UniProt E9BSI1); experiment: Leishmania donovani Ubiquitin Activating Enzyme (LdE1); assay type: functional; settings: 30 µM
T1 sequence (whole entry): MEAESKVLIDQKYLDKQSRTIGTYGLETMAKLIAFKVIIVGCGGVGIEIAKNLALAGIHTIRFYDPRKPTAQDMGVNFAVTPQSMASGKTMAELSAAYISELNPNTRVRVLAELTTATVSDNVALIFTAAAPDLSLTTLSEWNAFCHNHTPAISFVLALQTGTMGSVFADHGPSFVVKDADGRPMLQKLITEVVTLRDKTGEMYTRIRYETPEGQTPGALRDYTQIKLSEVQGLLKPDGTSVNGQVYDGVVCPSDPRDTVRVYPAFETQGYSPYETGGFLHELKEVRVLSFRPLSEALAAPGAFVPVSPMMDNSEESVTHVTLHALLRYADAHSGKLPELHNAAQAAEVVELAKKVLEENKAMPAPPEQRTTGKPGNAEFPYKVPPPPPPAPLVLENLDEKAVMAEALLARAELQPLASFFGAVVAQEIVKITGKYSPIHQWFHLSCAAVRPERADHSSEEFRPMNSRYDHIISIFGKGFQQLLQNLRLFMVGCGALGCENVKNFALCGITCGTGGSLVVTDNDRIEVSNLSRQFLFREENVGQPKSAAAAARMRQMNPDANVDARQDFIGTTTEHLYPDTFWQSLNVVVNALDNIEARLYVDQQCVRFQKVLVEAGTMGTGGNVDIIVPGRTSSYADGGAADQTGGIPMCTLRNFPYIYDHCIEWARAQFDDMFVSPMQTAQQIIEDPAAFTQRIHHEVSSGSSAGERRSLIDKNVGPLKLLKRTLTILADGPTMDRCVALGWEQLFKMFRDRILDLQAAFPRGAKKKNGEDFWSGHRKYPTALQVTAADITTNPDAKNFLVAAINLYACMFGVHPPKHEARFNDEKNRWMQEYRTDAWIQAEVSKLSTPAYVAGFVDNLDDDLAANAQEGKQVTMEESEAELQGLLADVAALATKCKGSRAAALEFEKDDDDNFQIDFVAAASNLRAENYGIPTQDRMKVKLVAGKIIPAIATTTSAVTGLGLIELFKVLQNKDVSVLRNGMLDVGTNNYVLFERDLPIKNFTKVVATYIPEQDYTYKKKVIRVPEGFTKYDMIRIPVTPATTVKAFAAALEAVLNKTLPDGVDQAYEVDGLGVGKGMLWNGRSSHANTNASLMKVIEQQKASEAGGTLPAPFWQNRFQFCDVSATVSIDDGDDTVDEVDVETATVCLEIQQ

[3] = biological target: AMP-activated protein kinase, AMPK (Homo sapiens) (UniProt P54646+O43741+P54619+Q9UGJ0+Q9Y478+Q13131+Q9UGI9); experiment: AMP-dependent Kinase enzyme assay. An in vitro enzyme assay that detects ADP turnover that is directly proportional to AMPK activity. This uses naive AMPK that is activated during the assay with MK-8722; assay type: functional; settings: 30 µM
[4] = biological target: Sialic acid-binding Ig-like lectin 9 (Homo sapiens) (UniProt Q9Y336); experiment: Hs-Siglec9 ALPHAscreen SOP 20170721; settings: 10 µM
Trypanosoma cruzi = experiment: Trypanosoma cruzi phosphomannomutase and mannose-1-phosphate guanylyltransferase assay; assay type: functional; settings: 10 µM
[5] = biological target: T2, Arginase-2, mitochondrial (Homo sapiens) (UniProt P78540); experiment: in vitro enzyme assay to detect the production of urea directly proportional to the activity of Arginase II; assay type: functional; settings: 33.3 µM; also: in the data most compounds retested in dose-response had high values
T2 sequence (whole entry): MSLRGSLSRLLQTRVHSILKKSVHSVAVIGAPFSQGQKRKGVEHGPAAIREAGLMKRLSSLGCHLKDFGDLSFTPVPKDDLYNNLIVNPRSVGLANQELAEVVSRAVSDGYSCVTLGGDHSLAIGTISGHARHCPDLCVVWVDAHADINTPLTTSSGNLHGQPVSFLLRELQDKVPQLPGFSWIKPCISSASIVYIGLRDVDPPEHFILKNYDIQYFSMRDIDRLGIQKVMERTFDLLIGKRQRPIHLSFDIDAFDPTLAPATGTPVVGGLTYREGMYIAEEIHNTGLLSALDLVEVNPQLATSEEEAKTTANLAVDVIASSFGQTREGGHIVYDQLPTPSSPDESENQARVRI

[6] = biological target: T3, Proteasome subunit beta (Trypanosoma cruzi) (UniProt O96673); experiment: Trypanosoma cruzi proteasome chymotrypsin-like activity (TcProtChymo) assay.; also: in the data most compounds retested in dose-response had high values; assay type: functional; settings: 9.37 µM
T3 sequence (whole entry): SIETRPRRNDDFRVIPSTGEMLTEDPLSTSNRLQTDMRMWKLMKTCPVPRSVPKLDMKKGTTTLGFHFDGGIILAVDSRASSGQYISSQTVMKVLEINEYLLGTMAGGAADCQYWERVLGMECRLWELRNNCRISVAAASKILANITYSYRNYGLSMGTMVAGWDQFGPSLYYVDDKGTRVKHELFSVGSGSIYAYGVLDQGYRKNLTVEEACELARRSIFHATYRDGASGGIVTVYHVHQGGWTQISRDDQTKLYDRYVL

Homo sapiens = species on record: Homo sapiens; experiment: To identify inhibition of the IFN signalling (Jak-Stat) pathway via expression of an eGFP reporter gene under the control of an IFN-stimulated response element (ISRE) containing MxA promoter.; assay type: functional; settings: 30 µM
[7] = biological target: T4, Tyrosyl-tRNA synthetase, putative (Trypanosoma cruzi (strain CL Brener)) (UniProt Q4DSP6); experiment: Trypanosoma cruzi tyrosyl tRNA synthetase (TcYRS) _High Tyrosine SOP; assay type: functional; settings: 30 µM; also: in the data most compounds retested in dose-response had high values
T4 sequence (whole entry): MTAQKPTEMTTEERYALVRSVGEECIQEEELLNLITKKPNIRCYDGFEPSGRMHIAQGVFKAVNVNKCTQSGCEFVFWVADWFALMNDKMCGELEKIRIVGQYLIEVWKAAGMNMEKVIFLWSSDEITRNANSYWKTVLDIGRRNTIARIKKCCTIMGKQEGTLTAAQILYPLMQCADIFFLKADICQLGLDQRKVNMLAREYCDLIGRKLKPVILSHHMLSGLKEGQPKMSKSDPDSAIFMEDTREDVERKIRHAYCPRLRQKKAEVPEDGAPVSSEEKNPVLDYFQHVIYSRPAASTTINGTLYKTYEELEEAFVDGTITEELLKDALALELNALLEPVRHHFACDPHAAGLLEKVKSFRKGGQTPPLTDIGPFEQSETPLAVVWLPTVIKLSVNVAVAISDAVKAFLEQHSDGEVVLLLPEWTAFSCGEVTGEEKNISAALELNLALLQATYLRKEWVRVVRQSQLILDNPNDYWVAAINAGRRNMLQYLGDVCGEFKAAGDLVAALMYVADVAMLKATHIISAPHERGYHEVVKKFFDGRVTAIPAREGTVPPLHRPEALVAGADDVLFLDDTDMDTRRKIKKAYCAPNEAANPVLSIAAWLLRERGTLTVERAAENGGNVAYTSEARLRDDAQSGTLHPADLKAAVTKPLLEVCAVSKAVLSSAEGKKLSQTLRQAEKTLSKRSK

[8] = biological target: T4, Tyrosyl-tRNA synthetase, putative (Trypanosoma cruzi (strain CL Brener)); experiment: Trypanosoma cruzi tyrosyl tRNA synthetase (TcYRS) SOP; assay type: functional; settings: 30 µM
[9] = biological target: Chromo domain-containing protein 1 (Saccharomyces cerevisiae (strain ATCC 204508 / S288c) (Baker's yeast)) (UniProt P32657); experiment: ScCHD-1 Enzyme Inhibition Assay; assay type: functional; settings: 30 µM; also: in the data most compounds retested in dose-response had high values
Chromo domain-containing protein 1 (Saccharomyces cerevisiae (strain ATCC 204508 / S288c) (Baker's yeast)), sequence (P32657 whole entry, the tested form may be a part): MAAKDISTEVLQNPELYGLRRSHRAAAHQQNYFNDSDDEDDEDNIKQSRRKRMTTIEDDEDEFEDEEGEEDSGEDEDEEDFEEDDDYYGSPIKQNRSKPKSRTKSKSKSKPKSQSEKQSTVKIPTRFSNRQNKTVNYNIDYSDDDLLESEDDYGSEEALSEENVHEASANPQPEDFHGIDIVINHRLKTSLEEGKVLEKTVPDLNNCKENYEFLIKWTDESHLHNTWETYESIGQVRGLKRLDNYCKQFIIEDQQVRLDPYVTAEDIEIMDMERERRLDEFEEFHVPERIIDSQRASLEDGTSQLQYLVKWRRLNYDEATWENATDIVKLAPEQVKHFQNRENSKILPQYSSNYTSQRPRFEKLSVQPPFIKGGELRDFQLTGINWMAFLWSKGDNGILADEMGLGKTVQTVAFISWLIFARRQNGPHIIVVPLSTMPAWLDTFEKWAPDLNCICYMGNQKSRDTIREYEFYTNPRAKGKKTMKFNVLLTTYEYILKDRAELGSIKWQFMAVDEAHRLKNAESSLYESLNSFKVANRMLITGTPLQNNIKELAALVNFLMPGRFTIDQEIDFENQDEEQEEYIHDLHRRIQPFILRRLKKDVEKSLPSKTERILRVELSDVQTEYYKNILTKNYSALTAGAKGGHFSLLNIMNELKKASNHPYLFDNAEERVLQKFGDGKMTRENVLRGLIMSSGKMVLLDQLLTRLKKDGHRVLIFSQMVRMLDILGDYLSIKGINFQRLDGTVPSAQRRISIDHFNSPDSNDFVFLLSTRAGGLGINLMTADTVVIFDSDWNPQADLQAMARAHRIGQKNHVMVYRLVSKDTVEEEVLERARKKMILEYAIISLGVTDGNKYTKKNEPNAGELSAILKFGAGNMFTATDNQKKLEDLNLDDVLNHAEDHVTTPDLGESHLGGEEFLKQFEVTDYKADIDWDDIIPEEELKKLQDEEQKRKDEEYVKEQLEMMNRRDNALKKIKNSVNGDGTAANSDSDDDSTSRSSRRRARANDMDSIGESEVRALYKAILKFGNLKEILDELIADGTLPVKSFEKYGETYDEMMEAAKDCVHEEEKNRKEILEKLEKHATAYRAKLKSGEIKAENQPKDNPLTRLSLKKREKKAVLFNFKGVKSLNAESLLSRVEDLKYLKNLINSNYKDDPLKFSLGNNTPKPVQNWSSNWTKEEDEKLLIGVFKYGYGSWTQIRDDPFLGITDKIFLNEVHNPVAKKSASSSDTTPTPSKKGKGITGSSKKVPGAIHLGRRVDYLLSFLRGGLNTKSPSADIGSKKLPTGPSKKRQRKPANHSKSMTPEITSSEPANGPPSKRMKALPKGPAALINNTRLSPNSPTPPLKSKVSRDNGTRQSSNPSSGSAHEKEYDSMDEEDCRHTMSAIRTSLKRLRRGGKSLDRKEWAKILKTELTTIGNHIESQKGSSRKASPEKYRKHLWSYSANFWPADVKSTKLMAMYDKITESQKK

Protein translocase subunit SecA (Escherichia coli (strain K12)), sequence (P10408 whole entry): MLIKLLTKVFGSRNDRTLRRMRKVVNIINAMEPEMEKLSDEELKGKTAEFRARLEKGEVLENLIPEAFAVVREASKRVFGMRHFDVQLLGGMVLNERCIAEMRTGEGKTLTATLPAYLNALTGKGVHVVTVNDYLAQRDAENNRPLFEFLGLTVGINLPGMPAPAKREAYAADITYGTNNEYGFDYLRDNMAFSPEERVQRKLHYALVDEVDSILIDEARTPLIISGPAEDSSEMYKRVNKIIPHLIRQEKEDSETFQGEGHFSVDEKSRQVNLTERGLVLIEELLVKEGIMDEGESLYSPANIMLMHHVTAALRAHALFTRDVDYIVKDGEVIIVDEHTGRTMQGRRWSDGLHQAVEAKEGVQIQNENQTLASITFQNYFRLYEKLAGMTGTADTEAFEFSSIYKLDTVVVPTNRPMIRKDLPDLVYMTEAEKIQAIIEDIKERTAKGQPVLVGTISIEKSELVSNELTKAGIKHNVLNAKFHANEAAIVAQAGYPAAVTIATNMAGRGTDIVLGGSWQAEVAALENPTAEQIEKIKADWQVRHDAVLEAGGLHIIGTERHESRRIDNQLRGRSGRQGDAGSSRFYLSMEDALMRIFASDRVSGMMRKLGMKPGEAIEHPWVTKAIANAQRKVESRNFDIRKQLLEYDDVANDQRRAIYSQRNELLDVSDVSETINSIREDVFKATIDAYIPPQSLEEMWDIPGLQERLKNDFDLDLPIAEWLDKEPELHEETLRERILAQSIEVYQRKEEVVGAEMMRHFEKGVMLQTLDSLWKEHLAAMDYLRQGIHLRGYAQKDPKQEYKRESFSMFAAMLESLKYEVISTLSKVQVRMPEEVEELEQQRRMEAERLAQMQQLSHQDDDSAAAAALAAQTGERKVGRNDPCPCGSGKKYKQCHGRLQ
Sialic acid-binding Ig-like lectin 9 (Homo sapiens), sequence (Q9Y336 whole entry): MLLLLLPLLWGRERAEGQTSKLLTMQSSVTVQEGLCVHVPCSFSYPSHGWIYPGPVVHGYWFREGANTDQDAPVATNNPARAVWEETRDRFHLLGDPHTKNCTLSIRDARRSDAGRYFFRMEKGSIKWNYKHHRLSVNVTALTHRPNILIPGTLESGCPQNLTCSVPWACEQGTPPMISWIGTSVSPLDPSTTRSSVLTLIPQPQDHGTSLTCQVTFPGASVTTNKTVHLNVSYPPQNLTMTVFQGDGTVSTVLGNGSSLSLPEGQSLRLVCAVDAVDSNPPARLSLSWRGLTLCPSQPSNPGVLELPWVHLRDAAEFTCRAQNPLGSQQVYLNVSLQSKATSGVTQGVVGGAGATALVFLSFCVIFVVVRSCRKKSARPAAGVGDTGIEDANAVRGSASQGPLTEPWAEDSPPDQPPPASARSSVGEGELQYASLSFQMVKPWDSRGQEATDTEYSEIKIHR

SMILES | Percent Effect [1] [%] | Percent Effect [2] [%] | Percent Effect [3] [%] | Percent Effect [4] [%] | Percent Effect (Trypanosoma cruzi) [%] | Percent Effect [5] [%] | Percent Effect [6] [%] | Percent Effect (Homo sapiens) [%] | Percent Effect [7] [%] | Percent Effect [8] [%] | Percent Effect [9] [%]
O=C(c1ccco1)N1CCCC(c2cc(C(F)F)n3ncnc3n2)C1 (stereo not given) | -1.42 | 4.05 | 9.33 | 28.2 | -8.5 | 3.02 | 3.9 | 7.52 | 0 | 3.9 | 3.66
O=C(c1ccccc1OCC1CC1)N1CCCC(n2ccnc2)C1 (stereo not given) | 1.84 | 1.27 | 11.2 | -0.0308 | 3.18 | 5.81 | 10.3 | -14 | 2.08 | 7.59 | -6.24
Cc1ccc(CNCc2ccc(-n3nc(C)cc3C)nc2)cc1 | -1.16 | 13.2 | 0.483 | 7.65 | 1.5 | 0.383 | 11.4 | 6.18 | 9.31 | 19.5 | -9.49
Cc1nc(Nc2nccs2)cc(C2CCCN2C2CCOCC2)n1 (stereo not given) | -6.58 | 12.2 | 4.38 | 1.96 | 4.35 | -3.48 | 8.89 | 6.9 | 6.45 | 14.3 | -16.1
Cc1cnn(CCC(=O)N2CCOC(c3nc(C(C)(C)C)n[nH]3)C2)c1 (stereo not given) | -3.54 | -6.94 | 7.25 | 3.02 | -3.6 | -0.883 | 5.26 | 20.6 | -1.05 | -10.3 | -1.3
CN(C)CCOCC1CN(C(=O)[C@H]2CCCO2)Cc2ccnn2C1 (stereo not given in full) | -0.666 | 0 | -0.823 | 5.06 | -1.35 | -46.1 | 2.91 | -2.46 | 1.04 | -55 | 3.03
CN1CCC(C(=O)NCc2nncn2-c2ccccc2)CC1=O (stereo not given) | -2.63 | 5.41 | -5.14 | 5.74 | -3.87 | -2 | 0 | 13.5 | 4.43 | 1.24 | -2.07
Cc1nnc(NC(=O)NCc2ccc(N3CCN(C)CC3)nc2)s1 | -5 | 15.8 | -3.09 | -1.76 | -5.32 | -0.36 | 13.6 | 3.4 | 5.42 | 18.5 | -9.38
CCOCC(O)CN1CCN(C(=O)c2cc(F)ccc2C)CC1 (stereo not given) | -1.68 | 0 | -2.69 | -1.76 | 0.187 | 0 | -3.72 | -13.3 | 0.971 | 2.44 | 2.5
CCCOc1ccc(CNC2CCCc3c2cnn3CC)cc1OC (stereo not given) | -6.15 | 15.2 | -7.05 | 11 | 6.33 | -3.04 | 5.98 | 2.78 | 9.36 | 21.5 | -12.2
CCn1nc2c(cc1=O)CN(Cc1nc(N)c3ccccc3n1)CC2 | -5.07 | 5.48 | -62.9 | 1.04 | 3.92 | 3.64 | 14.6 | -3.85 | 2.15 | 12.5 | -7.75
CC(C)C(C(=O)N1CCN(c2ccncc2)CC1)n1cncn1 (stereo not given) | -5.41 | 15.6 | -0.644 | 10.9 | 6.98 | -34.5 | 11.8 | 8.3 | 4.3 | 13.6 | -7.32
COCCN1CCC(NCc2cccnc2)C1 (stereo not given) | -5.87 | -2.6 | -0.869 | -1.42 | -5.06 | 2.49 | 5.74 | 16.6 | 1.94 | -4.88 | -3.65
O=C1[C@H]2CN(CC3CC3)C[C@H]2CN1Cc1cccc(F)c1 | 1.22 | -56.8 | 4.89 | 3.99 | -0.0978 | -0.955 | 12.7 | -14.7 | 2.16 | 2.56 | 9.93
CCOCC1CN(C(=O)c2cccn2C)Cc2cnn(CC3CC3)c21 (stereo not given) | -4.01 | 5.2 | -0.603 | 8.24 | 0.69 | -12.3 | 3.48 | 6.88 | 11.6 | 16.7 | -8.59
O=C(c1cncc(Br)c1)N1CCC(O)(Cn2ccc3ccncc32)CC1 | 1.79 | 1.35 | 12.2 | -0.489 | -7.91 | 1.62 | 9.52 | 9.61 | 1.07 | 1.3 | -12.2
Cn1ncc2c1C(COCC1CC1)CN(Cc1ccc(F)cc1)C2 (stereo not given) | -0.87 | 18.9 | 3.73 | -11.9 | -1.07 | 0.955 | 8.12 | 23.2 | 2.16 | 15.4 | -6.67
Cn1ncc2c(=O)[nH]c(CN3CCC(Cc4ccccc4)CC3)nc21 | -4.67 | 10.5 | -7.07 | 0.445 | 8.87 | 3.6 | 7.7 | -0.345 | 9.36 | 25.9 | -10.4
CCC(C)(C)NC(=O)CN(C)C(c1cccc(F)c1)c1ccccn1 (stereo not given) | 0.66 | 2.6 | 9.59 | 15.1 | -3.56 | 3.56 | 0.845 | 36.6 | 5.83 | 7.32 | -2.33
CCNc1cc2c(nn1)CCN(C(=O)CC1CCCCC1)C2 | -8.49 | 12.7 | 0.0974 | 9.47 | 1.42 | 3.04 | -0.0819 | -11.3 | 16.3 | 8.86 | -8.44
